Screening results: PubChem BioAssay, National Center for Advancing Translational Sciences (NCATS)
ELG1 genotox = induces genotoxicity in HEK293T cells with luciferase-tagged ELG1; HEK293T ELG1-luciferase reporter, luminescence, 16 h; actives 1.3% (n = 330,000); Potency, µM (series often up to 46 µM), inactives show at the top dose activity change, positive = activation, actives largely listed as activators; note: % of control where 0% means no effect; nearly all actives have a fitted effect of over 60% in size
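16 hr compound incubation (37 °C, 5% CO2) of HEK293T cells carrying luciferase-tagged ELG1; luciferase then measured by ONE-Glo luminescence after 30 min at RT.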
FLuc counter = counter-screen for miR-21 project: firefly luciferase inhibitors or activators. P08659. purified FLuc, Km substrates, luminescence inhibition. Potency, µM (highest dose often 57.5 µM), for the others: at the highest dose activity change, negative = inhibition, hits mostly inhibitors. actives 6.9% (n = 360,000). AID 588342;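 note: plate controls were vehicle for no effect and reference inhibitor for full effect; nearly all actives have a fitted effect of over 55% in size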
Target sequence (P08659 whole entry, looked up): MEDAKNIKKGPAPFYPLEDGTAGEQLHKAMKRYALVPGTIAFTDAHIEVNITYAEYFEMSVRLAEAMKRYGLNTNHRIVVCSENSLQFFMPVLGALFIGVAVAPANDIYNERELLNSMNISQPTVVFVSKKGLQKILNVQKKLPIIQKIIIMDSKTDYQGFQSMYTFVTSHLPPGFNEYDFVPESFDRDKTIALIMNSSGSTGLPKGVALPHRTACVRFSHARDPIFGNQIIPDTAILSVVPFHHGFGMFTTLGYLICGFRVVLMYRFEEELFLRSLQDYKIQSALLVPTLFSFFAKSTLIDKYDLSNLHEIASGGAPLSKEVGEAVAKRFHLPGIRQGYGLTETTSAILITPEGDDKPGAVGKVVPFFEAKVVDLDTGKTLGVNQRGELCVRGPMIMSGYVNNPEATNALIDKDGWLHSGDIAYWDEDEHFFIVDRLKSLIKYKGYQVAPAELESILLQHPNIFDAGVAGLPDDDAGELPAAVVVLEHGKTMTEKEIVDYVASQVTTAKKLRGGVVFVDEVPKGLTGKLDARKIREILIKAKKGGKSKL
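Purified P. pyralis luciferase (10nM final) with 10uM D-luciferin and 10uM ATP (Km levels) in 50mM Tris acetate pH 7.5, 10mM Mg acetate, 0.01% Tween-20, 0.05% BSA; qHTS 6-point titration, ~60 µM downward; luminescence read.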
SMN2 splice enh = enhancers of SMN2 splice variant expression; actives 2.8% (n = 210,000); Potency, µM (series often up to 46.1 µM), inactives show at the top dose activity change, positive = activation, hits mostly activators; HEK293 SMN2-luciferase splicing reporter, luminescence, 30-36 h; note: % of control where 0% means no effect; nearly all actives have a fitted effect of over 55% in size
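HEK293 cells carry an SMN2 minigene-luciferase reporter in which exon 7 inclusion puts luciferase in frame. Cells were seeded at 2000 cells/well, attached for 10-12 hours, then exposed to compounds for 30-36 hours at 37C before ONE-Glo luminescence.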
Rab9 prom act = activators of Rab9 promoter. Potency, µM (doses to about 9.22 µM), inactives show at the top dose activation, negative = inhibition, usual class: activators. Huh7 Rab9 promoter-luciferase reporter, luminescence, 24 h. actives 2.8% (n = 320,000); note: % of control where 0% means no effect; nearly all actives have a fitted effect of over 60% in size
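Cell-based reporter: Huh7 stable for Rab9 promoter-driven luciferase, plated in reduced-serum medium with 10% FBS at 1500 cells/well, compound-treated 24 h at 37 °C, luminescence read after 10 min reagent.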
NPC1 prom act = activators of NPC1 promoter; AID 485313; Huh7 NPC1 promoter luciferase reporter, 24 h; Potency, µM (doses to about 9.22 µM), for the others: at the top dose activation, actives largely listed as activators; actives 2.4% (n = 320,000); note: % of control where 0% means no effect; nearly all actives have a fitted effect of over 60% in size
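Stably transfected Huh7 (NPC1 promoter→luciferase), 1500 cells/well in Opti-MEM + 10% FBS, 2 h settle, then compound 24 h at 37 °C. Luminescence after 10 min with Amplite reagent.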
KinaseGlo FLuc = blocks Kinase-Glo luciferase, a counter-screen artifact; Q27757; Kinase-Glo luciferase, ATP luminescence, 8 min; Potency, µM (top dose mostly 38.3 µM), for the others: at the highest dose activity change, negative = inhibition, hits mostly inhibitors; actives 0.28% (n = 200,000); AID 1379; note: % is set by controls: 0 for no effect and ±100 for the full control effect; nearly all actives have a fitted effect of over 60% in size
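Luminescence was the read-out, taken after 8-minute incubation at ambient temperature. Luciferase turned over luciferin with 10 uM ATP in imidazole pH 7.2 buffer containing KCl, MgCl2, Tween 20 and BSA.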
* marks the source's active call; other numbers are inactive results; ? = inconclusive; . = no result given; [ ] = remark or other dose. The list is not random: actives were taken first. Their share in the collection is about 7.3%. Calls come from the whole dose curve; as a rule, active = well fitted curve in the direction sought with a large enough effect; inconclusive = small, poorly fitted or top-dose-only effect, or another doubt; inactive = no such curve, though single readings can be large; an effect the other way counts as inactive or inconclusive. Potency is the fitted concentration of half-maximal effect.

SMILES | ELG1 genotox | FLuc counter | SMN2 splice enh | Rab9 prom act | NPC1 prom act | KinaseGlo FLuc
COCCCNC(=O)C1CCN(c2cc(C)nc3c(-c4ccc(Cl)cc4)c(C)nn23)CC1 | . | 6% | -12% | . | . | .
S=C(Nc1ccc(Cl)cc1)N1CCCCC1 | 1% | 12µM* | 12% | 1% | 7% | 0%
CC1(C)C2CCC1(CS(=O)(=O)NC(CC(=O)O)c1cccc(Br)c1)C(=O)C2 (stereo not drawn) | 0% | 1% | . | 0% | 0% | .
COc1cccc2[nH]c(=O)c(-c3ccccc3)cc12 | ? | 12µM* | . | 2.8µM* | 3.5µM* | .
Nc1ccc(C#Cc2ccc3c(=O)c4ccccc4oc3c2)cc1 | ? | ? | . | 3.5µM* | 2.2µM* | .
COc1ccc2[nH]c(-c3ccccc3)cc(=O)c2c1 | . | . | . | . | . | -15%[39.9 µM]
COc1cccc(-c2nc(NC(C)(C)C)c3ccccc3n2)c1O | -7% | -3% | . | 7% | 0% | .
CCN(CC)c1ccc(CNc2ccc3c(c2)ncn3C(C)(C)C)cc1 | 0% | ? | . | 12% | 3% | .
O=C1Nc2ccccc2Oc2cc(Oc3cccc(Cl)c3)ccc21 | . | -6% | -1% | . | . | .
CCOc1ccc(/C=N/NC(=O)c2cc3c(OC)cc(OC)c(OC)c3[nH]2)cc1 | -16% | ? | . | -5%[1.84 µM] | -6% | .
NC(=O)c1cnn(-c2cc(Oc3ccccc3)ncn2)c1N | ? | ? | . | 2.5µM* | 3.2µM* | -3%
O=C(O)/C=C\c1ccccc1Oc1cccc(Cl)c1 | 2% | ? | -2% | 7% | -10% | -1%
COc1ccccc1CNC(=O)C(=O)NCC1OCCN1S(=O)(=O)c1ccccc1 (stereo not drawn) | -4% | 3% | . | 2% | 1% | .
CCOC(=O)c1c(C)[nH]c(C2=NNC(=Nc3ccccc3OC)SC2)c1C | -1% | 9.5µM* | 11µM* | ? | 2.5µM* | -1%
COc1ccc(C(=O)Nc2ccccc2C(=O)NCc2cccnc2)cc1OC | -11% | 0% | . | 3% | -4% | .
N#CCCN(C(=O)COC(=O)C1=COCCO1)c1ccc(F)cc1 | 4% | -2% | . | -2% | -3% | .
COc1ccc(/C=N/Nc2nc(Nc3ccccc3)nc(N3CCCC3)n2)cc1[N+](=O)[O-] | ? | -13% | 0% | -19% | -9% | -1%
Cc1ccc(NC(=O)Cn2cc3c(n2)CCCC3)c(Cl)c1 | . | 2% | 1% | . | . | .
Cc1cc(C)c2c(N)c(C(=O)NNC(=O)c3ccccc3)sc2n1 | ? | ? | 11µM* | 3.5µM* | 3.2µM* | -1%
O=C(Nc1cccnc1)c1cc(-c2cccc(Br)c2)nc2ccccc12 | -18% | ? | . | 0% | -4% | .
COC(=O)c1ccc(/C=N/OCC(=O)NC2CCCC(C)C2C)cc1 (stereo not drawn) | -11% | -7% | -74% | -1% | -6% | 6%
CN1CCCC(OC(=O)c2cc(F)c(F)c(F)c2F)C1 (stereo not drawn) | 0% | 1% | . | -4%[1.84 µM] | -1% | .
Cc1ccc(-c2onc3ccc(Br)cc23)cc1 | -1% | ? | . | 3% | 4% | .
O=[N+]([O-])c1ccc(C(O)CN2CCN(Cc3ccccc3)CC2)cc1 (stereo not drawn) | -3% | -1% | . | -1% | -1% | .
CCc1ccc(S(=O)(=O)Nc2ccc(-c3nc4cccnc4s3)cc2)s1 | 15µM* | ? | 16µM* | ? | 15% | 3%
SMILES | ELG1 genotox | FLuc counter | SMN2 splice enh | Rab9 prom act | NPC1 prom act | KinaseGlo FLuc
Cc1nn(-c2ccccc2)c(N)c1Sc1ccc([N+](=O)[O-])cc1 | 1% | -5% | -38% | 2% | 9% | 1%
Cc1ccc(C(=O)Nc2nc(=O)n(C(=O)c3ccccc3C)s2)cc1 | 17% | 15µM* | 20% | ? | 15% | 5%
COc1ccccc1N1CCN(C(=S)Nc2ccc(F)cc2)CC1 | 7% | -7% | . | 5% | -3% | .
Cc1cc2n(n1)C(c1ccc(N(C)C)cc1)Nc1ccccc1-2 (stereo not drawn) | 16% | 30µM* | 1% | -7% | -2% | 1%
COC(=O)c1ccc(NC(=O)CSCc2ccccc2C)cc1 | 9% | ? | 6% | -3% | 0% | -3%
O=C(CCCN1CCC(C(=O)c2ccc(F)cc2)CC1)c1ccc(F)cc1 | -8% | 2% | . | 0% | -1% | .
Cc1ccc(-n2cc(C(=O)c3ccccc3O)cn2)cc1 | ? | 0.3µM* | -42% | ? | 0.56µM* | ?
Cc1ccc(C(=O)NCc2ccco2)cc1S(=O)(=O)N1CCCCC1 | 0% | 1% | -14% | 7% | 0% | 1%
O=C(NC(=S)Nc1ccccn1)c1ccc(-c2ccccc2)cc1 | ? | 1.5µM* | . | 0.28µM* | 0.11µM* | .
CC1CCC(C(=O)NC(C(=O)NCc2ccccn2)C(C)C)CC1 (stereo not drawn) | 0% | 1% | 7% | -1% | -2% | 15%
COc1ccc(Cc2nn3c(Cn4nnc5ccccc54)nnc3s2)cc1 | -5% | 11µM* | -59% | -2% | 3% | 1%
Cc1ccc(Nc2nc(CSc3nnc(-c4cccnc4)n3-c3ccccc3F)cs2)cc1 | 4% | 2.4µM* | 18% | 4% | 9% | -1%
COc1ccc(NC(=O)CN(C)C(=O)c2ccc(S(=O)(=O)Nc3ccccc3F)cc2)cc1 | 23% | 13µM* | . | -5% | 2% | .
Cc1cc(C)c(S(=O)(=O)/N=C2\C=C(Nc3ccc(C(=O)O)cc3)C(=O)c3ccccc32)c(C)c1 | -34% | ? | . | -37% | -28% | .
CCOC(=O)Cc1csc(NC(=O)/C=C/c2ccc(Br)o2)n1 | -8% | 6.7µM* | . | 0% | 1% | .
COc1ccc(-c2cc3c(=O)n(CC(=O)NCCCN4CCN(Cc5ccccc5)CC4)ncn3n2)cc1 | ? | 1.5µM* | . | ? | ? | .
NNC(=O)CNC(c1ccccc1)c1cc(Br)ccc1NC(=O)CCN1CCOCC1 (stereo not drawn) | 1% | -1% | -3% | 1% | 2% | -7%
CCN(CC)CCCNC(=O)c1ccc(Cn2c(SCc3ccccc3)nc3cccnc32)cc1 | . | 21µM* | . | . | . | .
Cc1onc(-c2ccccc2)c1C(=O)NC(=S)NNC(=O)c1cc(-c2ccc(F)cc2)n[nH]1 | -9% | 15µM* | . | -2% | 1% | .
CCOc1ccc(-c2ccc(SCC(=O)NCC3CCCO3)nn2)cc1 (stereo not drawn) | 5% | 5.4µM* | 16µM* | 3.2µM* | ? | -6%
